Experimental data as given in PubChem BioAssay AID1159580 (chemical genetic matrix, 2015).
Values joined by “and” are separate entries in the source; they are usually repeats but may differ in a detail not shown here. Identical values can stand only once. Out of some 5,500 compounds screened, about 2,000 (36%) were called active. Not shown: some 18% with an inconclusive outcome. Rule as the data show it: active = normalized growth mostly below about 0.91 (no sharp cut-off); inconclusive = no clear call, values can overlap the other calls; inactive = mostly above about 0.92. The list shows a part of the results.

Test: chemical genetic growth profiling, strain panel (AID 1159580);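 also: tested at 20 µM; growth read once vehicle control cultures reached saturation at 30 °C; 1 = growth at the plate median or of vehicle wells; lower values mean less growth of the strain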
Conditions: growth OD

Measured: normalized growth

O=C(OCC(O)CO)c1ccccc1Nc1ccnc2cc(Cl)ccc12 (configuration not stated)
inactive: S. cerevisiae deletion strains, locus YAL013W, strain DEP1, hits give low values 0.996 | S. cerevisiae deletion strains, locus YBR021W, strain FUR4, hits give low values 1.01 | S. cerevisiae deletion strains, locus YBR229C, strain ROT2, hits give low values 0.994 | S. cerevisiae deletion strains, locus YCL029C, strain bik1, hits give low values 0.961 | S. cerevisiae deletion strains, locus YDL035C, strain GPR1, hits give low values 1.01 | S. cerevisiae deletion strains, locus YDL074C, strain BRE1, hits give low values 0.978 | S. cerevisiae deletion strains, locus YDL101C, strain DUN1, hits give low values 0.98 | S. cerevisiae deletion strains, locus YDL134C, strain PPH21, hits give low values 0.999 | S. cerevisiae deletion strains, locus YDL185W, strain tfp1, hits give low values 0.978 | S. cerevisiae deletion strains, locus YDL192W, strain arf1, hits give low values 0.99 | S. cerevisiae deletion strains, locus YDR101C, strain arx1, hits give low values 0.988 | S. cerevisiae deletion strains, locus YDR150W, strain NUM1, hits give low values 0.98 | S. cerevisiae deletion strains, locus YDR162C, strain NBP2, hits give low values 0.992 | S. cerevisiae deletion strains, locus YDR318W, strain mcm21, hits give low values 0.977 | S. cerevisiae deletion strains, locus YDR388W, hits give low values 0.997 | S. cerevisiae deletion strains, locus YDR502C, strain sam2, hits give low values 0.975 | S. cerevisiae deletion strains, locus YEL061C, strain CIN8, hits give low values 0.997 | S. cerevisiae deletion strains, locus YER110C, hits give low values 0.978 | S. cerevisiae deletion strains, locus YER155C, strain BEM2, hits give low values 0.988 | S. cerevisiae deletion strains, locus YER167W, strain BCK2, hits give low values 0.986 | S. cerevisiae deletion strains, locus YGL078C, strain dbp3, hits give low values 0.995 | S. cerevisiae deletion strains, locus YGL086W, strain mad1, hits give low values 0.999 | S. cerevisiae deletion strains, locus YGL248W, strain PDE1, hits give low values 0.983 | S. cerevisiae deletion strains, locus YGR078C, strain PAC10, hits give low values 0.962 | S. cerevisiae deletion strains, locus YGR135W, strain pre9, hits give low values 0.974 | S. cerevisiae deletion strains, locus YGR229C, strain SMI1, hits give low values 0.981 | S. cerevisiae deletion strains, locus YGR252W, strain gcn5, hits give low values 1.06 | S. cerevisiae deletion strains, locus YHR030C, strain SLT2, hits give low values 0.991 and 0.957 | S. cerevisiae deletion strains, locus YHR079C, strain IRE1 (second series), hits give low values 0.989 | S. cerevisiae deletion strains, locus YHR079C, strain IRE1, hits give low values 0.969 | S. cerevisiae deletion strains, locus YHR094C, strain hxt1, hits give low values 0.979 | S. cerevisiae deletion strains, locus YHR129C, strain ARP1, hits give low values 0.981 | S. cerevisiae deletion strains, locus YHR200W, strain rpn10, hits give low values 0.987 | S. cerevisiae deletion strains, locus YIL066C, strain RNR3, hits give low values 0.98 | S. cerevisiae deletion strains, locus YIL073C, strain SPO22, hits give low values 0.925 | S. cerevisiae deletion strains, locus YIL125W, strain kgd1, hits give low values 0.991 | S. cerevisiae deletion strains, locus YIR030C, strain dcg1, hits give low values 0.988 | S. cerevisiae deletion strains, locus YJL095W, strain BCK1, hits give low values 0.943 and 0.974 | S. cerevisiae deletion strains, locus YJL134W, strain LCB3, hits give low values 0.993 | S. cerevisiae deletion strains, locus YJL168C, strain set2, hits give low values 0.995 | S. cerevisiae deletion strains, locus YJL187C, strain SWE1 (second series), hits give low values 0.936 | S. cerevisiae deletion strains, locus YJR043C, strain POL32, hits give low values 0.982 | S. cerevisiae deletion strains, locus YJR066W, strain TOR1, hits give low values 0.912 | S. cerevisiae deletion strains, locus YJR075W, strain HOC1, hits give low values 0.978 | S. cerevisiae deletion strains, locus YKL009W, strain mrt4, hits give low values 0.968 | S. cerevisiae deletion strains, locus YKL068W, hits give low values 0.987 | S. cerevisiae deletion strains, locus YKL085W, strain MDH1 (second series), hits give low values 0.975 | S. cerevisiae deletion strains, locus YKL085W, strain MDH1, hits give low values 0.975 | S. cerevisiae deletion strains, locus YKL190W, strain CNB1, hits give low values 0.984 | S. cerevisiae deletion strains, locus YKR001C, strain vps1, hits give low values 0.99 | S. cerevisiae deletion strains, locus YLR039C, strain RIC1, hits give low values 1.01 | S. cerevisiae deletion strains, locus YLR058C, strain SHM2, hits give low values 0.986 | S. cerevisiae deletion strains, locus YLR102C, strain apc9, hits give low values 0.992 | S. cerevisiae deletion strains, locus YLR113W, strain HOG1, hits give low values 1.01 | S. cerevisiae deletion strains, locus YLR262C, strain YPT6, hits give low values 1.03 | S. cerevisiae deletion strains, locus YLR268W, strain sec22, hits give low values 0.918 | S. cerevisiae deletion strains, locus YLR330W, strain CHS5, hits give low values 0.988 | S. cerevisiae deletion strains, locus YLR342W, strain FKS1 (second series), hits give low values 1.05 | S. cerevisiae deletion strains, locus YLR371W, strain rom2, hits give low values 0.985 | S. cerevisiae deletion strains, locus YLR418C, strain cdc73, hits give low values 0.924 | S. cerevisiae deletion strains, locus YML016C, strain PPZ1, hits give low values 0.999 | S. cerevisiae deletion strains, locus YML032C, strain rad52, hits give low values 0.971 | S. cerevisiae deletion strains, locus YML124C, strain tub3, hits give low values 0.988 | S. cerevisiae deletion strains, locus YMR078C, strain ctf18, hits give low values 0.99 | S. cerevisiae deletion strains, locus YMR223W, strain ubp8, hits give low values 1.01 | S. cerevisiae deletion strains, locus YMR263W, strain SAP30, hits give low values 0.976 | S. cerevisiae deletion strains, locus YMR307W, strain GAS1, hits give low values 0.984 | S. cerevisiae deletion strains, locus YNL067W, strain RPL9B, hits give low values 0.968 | S. cerevisiae deletion strains, locus YNL128W, strain TEP1, hits give low values 0.975 | S. cerevisiae deletion strains, locus YNL153C, strain GIM3, hits give low values 0.976 | S. cerevisiae deletion strains, locus YNL183C, strain NPR1, hits give low values 0.899 | S. cerevisiae deletion strains, locus YNL233W, strain BNI4, hits give low values 0.974 | S. cerevisiae deletion strains, locus YNL250W, strain rad50, hits give low values 0.969 | S. cerevisiae deletion strains, locus YNL271C, strain bni1, hits give low values 0.987 | S. cerevisiae deletion strains, locus YNL298W, strain CLA4, hits give low values 0.993 | S. cerevisiae deletion strains, locus YNL307C, strain MCK1, hits give low values 0.983 | S. cerevisiae deletion strains, locus YNL322C, strain KRE1, hits give low values 0.988 | S. cerevisiae deletion strains, locus YNR052C, strain pop2, hits give low values 1.01 | S. cerevisiae deletion strains, locus YOL006C, strain TOP1, hits give low values 0.929 | S. cerevisiae deletion strains, locus YOL012C, strain htz1 1.65 | S. cerevisiae deletion strains, locus YOL147C, strain pex11, hits give low values 0.98 | S. cerevisiae deletion strains, locus YOR061W, strain CKA2, hits give low values 0.99 | S. cerevisiae deletion strains, locus YOR069W, strain VPS5, hits give low values 0.996 | S. cerevisiae deletion strains, locus YOR136W, strain idh2, hits give low values 0.998 | S. cerevisiae deletion strains, locus YOR144C, strain elg1, hits give low values 0.993 | S. cerevisiae deletion strains, locus YOR184W, strain ser1, hits give low values 0.954 | S. cerevisiae deletion strains, locus YOR231W, strain MKK1, hits give low values 0.983 | S. cerevisiae deletion strains, locus YOR316C, strain cot1, hits give low values 0.982 | S. cerevisiae deletion strains, locus YPL055C, strain LGE1, hits give low values 0.938 | S. cerevisiae deletion strains, locus YPL241C, strain CIN2, hits give low values 0.991 | S. cerevisiae deletion strains, locus YPL256C, strain CLN2, hits give low values 0.927 | S. cerevisiae deletion strains, locus YPR119W, strain clb2, hits give low values 0.99 | S. cerevisiae deletion strains, locus YPR141C, strain kar3, hits give low values 0.97 | S. cerevisiae deletion strains, locus YPR163C, strain tif3, hits give low values 0.979 | S. cerevisiae deletion strains, locus YPR167C, strain met16, hits give low values 0.989 | S. cerevisiae deletion strains, strain wtn01, hits give low values 0.98 | S. cerevisiae strains, strain wild type, hits give low values 0.991
